Assay [1] can be described thus: antimalarial activity against Dd2 strain (AID 2302;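 active = growth inhibition above 50% at the single 2 µM test dose, taken to imply half-maximal potency below 2 µM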;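 also: 0% = DMSO untreated growth and 100% = chloroquine plus artemisinin killed control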). The settings on record: P. falciparum Dd2 in RBCs, LDH growth readout, 72 h; at 2 µM; stronger effect = higher value.
Assay [2] can be described thus: human hepatoma cell viability loss – ATP luminescence, cytotoxicity control for P. falciparum antimalarial project, primary screen (AID 2303;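 active = inhibition above 50%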;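 also: 0% = DMSO wells and 100% = digitonin-killed cells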). The settings on record: HepG2 viability, 24-48 h, at 10 µM, stronger effect = higher value.
For assay [3], the target named is L-lactate dehydrogenase (Plasmodium falciparum (isolate CDC / Honduras)) (UniProt Q27743). Nature of the assay: PfLDH activity inhibition – cell lysate, 3D7 strain, counter-screen for P. falciparum growth inhibition project (AID 2304).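 Also: 0% = vehicle and 100% = reference inhibitor.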 The settings on record: P. falciparum 3D7 crude extract, LDH APAD/NBT absorbance; at 2 µM; stronger effect = higher value. On the technique in general: A counterscreen serves to expose hits that act by an unwanted route or on another target.
Sequence of L-lactate dehydrogenase (Plasmodium falciparum (isolate CDC / Honduras)) (Q27743 whole entry, looked up): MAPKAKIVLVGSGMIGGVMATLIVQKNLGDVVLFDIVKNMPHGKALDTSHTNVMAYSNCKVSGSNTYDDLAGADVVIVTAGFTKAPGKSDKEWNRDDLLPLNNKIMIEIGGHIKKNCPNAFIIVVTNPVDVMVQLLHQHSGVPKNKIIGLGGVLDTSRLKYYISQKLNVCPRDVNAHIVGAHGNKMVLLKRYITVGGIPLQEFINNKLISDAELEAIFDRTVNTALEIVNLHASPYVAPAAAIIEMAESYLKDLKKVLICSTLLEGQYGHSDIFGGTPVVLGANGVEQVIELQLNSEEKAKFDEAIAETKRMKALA

Assay [4] is described as follows: inhibition of 3D7 malaria parasite growth – strain 3D7 (AID 2306).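 Also: 0% = DMSO wells and 100% = chloroquine plus artemisinin control wells.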 The settings on record: P. falciparum 3D7 erythrocytic growth, LDH absorbance, 72 h; at 2 µM; stronger effect = higher value.
In assay [5] the target is Calcium-dependent protein kinase 1 (Plasmodium falciparum (isolate 3D7)) (UniProt P62344). Nature of the assay: PfCDPK1 kinase inhibitors, biochemical, TCAMS library (AID 1159585; cut-off not given, nearly all actives have IC50 up to about 0.98 µM;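 also: inhibitors leave more ATP so luminescence rises with inhibition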). The following applies: recombinant PfCDPK1, Kinase-Glo ATP depletion luminescence. Background: In Kinase-Glo more light means more ATP remaining.
Sequence of Calcium-dependent protein kinase 1 (Plasmodium falciparum (isolate 3D7)) (P62344 whole entry, looked up): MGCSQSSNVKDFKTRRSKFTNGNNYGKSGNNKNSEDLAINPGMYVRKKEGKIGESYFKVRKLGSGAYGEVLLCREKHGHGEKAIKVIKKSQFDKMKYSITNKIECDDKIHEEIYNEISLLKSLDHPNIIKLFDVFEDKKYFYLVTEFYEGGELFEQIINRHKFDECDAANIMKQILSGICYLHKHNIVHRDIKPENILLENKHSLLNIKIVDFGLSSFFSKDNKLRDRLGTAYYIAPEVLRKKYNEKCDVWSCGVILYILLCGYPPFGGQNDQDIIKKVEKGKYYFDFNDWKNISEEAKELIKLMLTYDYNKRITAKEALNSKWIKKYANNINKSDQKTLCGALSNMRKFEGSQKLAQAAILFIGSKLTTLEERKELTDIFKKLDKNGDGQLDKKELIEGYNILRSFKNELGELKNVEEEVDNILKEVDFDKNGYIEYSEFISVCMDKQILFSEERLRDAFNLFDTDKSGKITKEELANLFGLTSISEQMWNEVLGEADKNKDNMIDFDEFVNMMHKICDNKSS
In assay [6] the target is Plasmodium falciparum protein kinase 6 (PK6, PF3D7_1337100) (UniProt Q8IDW1). Kind of assay: PfPK6 kinase inhibitors, biochemical, TCAMS library (AID 1159586). The following applies: recombinant PfPK6, Kinase-Glo ATP depletion luminescence.
Sequence of Plasmodium falciparum protein kinase 6 (PK6, PF3D7_1337100) (Q8IDW1 1-305): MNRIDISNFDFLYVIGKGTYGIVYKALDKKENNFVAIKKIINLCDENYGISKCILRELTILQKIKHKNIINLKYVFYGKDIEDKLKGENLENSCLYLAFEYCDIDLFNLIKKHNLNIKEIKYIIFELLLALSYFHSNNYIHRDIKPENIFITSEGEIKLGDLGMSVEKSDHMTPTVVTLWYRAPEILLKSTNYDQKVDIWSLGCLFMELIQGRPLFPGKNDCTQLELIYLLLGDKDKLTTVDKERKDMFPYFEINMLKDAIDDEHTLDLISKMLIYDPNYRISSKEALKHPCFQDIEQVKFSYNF
In assay [7] the target is Protein kinase 7 (PK7), Plasmodium falciparum 3D7 (PF3D7_0213400) (UniProt Q7YTF7). Nature of the assay: inhibition of Plasmodium PK7 catalytic activity – biochemical, TCAMS antimalarial set, Kinase-Glo luminescence (AID 1159587). The following applies: recombinant PfPK7, Kinase-Glo ATP depletion luminescence.
Sequence of Protein kinase 7 (PK7), Plasmodium falciparum 3D7 (PF3D7_0213400) (Q7YTF7 1-343): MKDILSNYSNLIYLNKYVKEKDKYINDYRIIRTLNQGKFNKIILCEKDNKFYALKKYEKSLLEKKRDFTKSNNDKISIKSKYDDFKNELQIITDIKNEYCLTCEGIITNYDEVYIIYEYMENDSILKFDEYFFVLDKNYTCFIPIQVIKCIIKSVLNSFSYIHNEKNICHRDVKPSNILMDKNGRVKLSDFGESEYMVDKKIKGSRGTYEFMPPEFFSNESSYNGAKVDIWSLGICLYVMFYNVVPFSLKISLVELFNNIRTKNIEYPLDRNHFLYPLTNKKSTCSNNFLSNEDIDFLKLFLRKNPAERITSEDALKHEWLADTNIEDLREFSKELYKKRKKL
Assay [8] concerns the target Calcium-dependent protein kinase 4 (Plasmodium falciparum (isolate 3D7)) (UniProt Q8IBS5). Kind of assay: PfCDPK4 kinase inhibitors, biochemical, TCAMS library (AID 1159588; cut-off not given, nearly all actives have IC50 up to about 0.91 µM). The following applies: recombinant PfCDPK4, Kinase-Glo ATP depletion luminescence.

Values without a mark were called inactive. For some assays here: Potency and affinity values are given separately. The source made the active and inactive calls. Unless noted, no rule for the calls is given here.

Sequence of Calcium-dependent protein kinase 4 (Plasmodium falciparum (isolate 3D7)) (Q8IBS5 whole entry, looked up): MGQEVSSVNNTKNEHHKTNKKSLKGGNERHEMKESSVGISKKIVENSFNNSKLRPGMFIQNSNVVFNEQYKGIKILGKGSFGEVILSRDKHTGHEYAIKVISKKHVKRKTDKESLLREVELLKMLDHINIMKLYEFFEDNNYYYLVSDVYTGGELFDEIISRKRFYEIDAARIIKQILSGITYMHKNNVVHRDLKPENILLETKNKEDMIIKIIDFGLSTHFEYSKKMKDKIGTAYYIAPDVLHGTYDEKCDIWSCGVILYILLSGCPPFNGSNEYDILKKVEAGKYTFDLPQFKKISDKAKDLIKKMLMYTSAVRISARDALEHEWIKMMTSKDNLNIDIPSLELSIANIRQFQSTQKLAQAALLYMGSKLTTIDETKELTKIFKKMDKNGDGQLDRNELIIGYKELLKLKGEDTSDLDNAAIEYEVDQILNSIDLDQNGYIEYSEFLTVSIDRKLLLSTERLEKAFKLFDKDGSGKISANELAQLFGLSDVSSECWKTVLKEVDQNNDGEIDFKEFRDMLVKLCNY

A word on the inhibition: it is the change of the read-out against control, counted positive when it falls. In the case of `Nc1nc(N)c2c(ccc3c2ccn3CCCC(F)(F)F)n1`, the results for the growth inhibition in assay [1] and in assay [4] were 34% and 97% (active), respectively. The inhibition in assay [2] is 66% (active); in assay [3] it was 0%. Moreover, the outcome in assay [5], in assay [6], in assay [7] and in assay [8] was inactive.
Take `COc1cccc(CCc2ccc(O)c3c2C[C@H]2C[C@H]4[C@H](N(C)C)C(=O)C(C(N)=O)=C(O)[C@@]4(O)C(=O)C2=C3O)c1`: the results for the growth inhibition in assay [1] and in assay [4] were 67% (active) and 93% (active), respectively. The inhibition in assay [2] is 43%; in assay [3], -4%. Besides, the outcome in assay [5], in assay [6], in assay [7] and in assay [8] was inactive.
`CCc1cc2c(cc1CC)CC(NC[C@@H](O)c1ccc(O)c3[nH]c(=O)ccc13)C2`: the growth inhibition is 9% in assay [1] and 101% (active) in assay [4]. Further, the inhibition in assay [2] was -3%; in assay [3], -4%. The result in assay [5], in assay [6], in assay [7] and in assay [8] was inactive.
On to `CC1=C(C(=O)Nc2cc3cn[nH]c3cc2F)C(c2ccc(Cl)c(NS(C)(=O)=O)c2)CC(=O)N1` (configuration not stated), for which the growth inhibition in assay [1] was 98% (active); in assay [4] it was 88% (active). Further, the inhibition in assay [2] was 2%; in assay [3], -1%. Moreover, the result in assay [5], in assay [6], in assay [7] and in assay [8] was inactive.
On to `Cc1noc(C)c1-c1cccc(CNCc2ccc(-c3cccc(-c4nc5ccc(C(F)(F)F)cc5[nH]4)c3)cc2)c1`, for which the figures for the growth inhibition in assay [1] and in assay [4] were 97% (active) and 101% (active), respectively. Further, the values for the inhibition in assay [2] and in assay [3] were 37% and 3%, respectively. In addition, the result in assay [5], in assay [6], in assay [7] and in assay [8] was inactive.
As for `CC(C)c1ccc(NC(=O)c2cccc(CN3CCCN(Cc4cccc(O)c4)CC3)c2)cc1`, the growth inhibition in assay [1] was 33%; in assay [4], 97% (active). The inhibition in assay [2] was 25%; in assay [3] it was -2%. In addition, the result in assay [5], in assay [6], in assay [7] and in assay [8] was inactive.
Consider `COc1ccc(C2CC(c3ccccc3)=NN2C(=O)c2ccc(Br)o2)cc1` (configuration not stated), for which the growth inhibition was 45% in assay [1] and 96% (active) in assay [4]. The inhibition was 6% in assay [2] and -6% in assay [3]. The outcome in assay [5], in assay [6], in assay [7] and in assay [8] was inactive.
With `NS(=O)(=O)Cc1cccc(-c2ccnc3ccc(-c4cccc(S(N)(=O)=O)c4)cc23)c1`, the growth inhibition in assay [1] was 42%; in assay [4], 98% (active). Moreover, the inhibition was 39% in assay [2] and -2% in assay [3]. The outcome in assay [5], in assay [6], in assay [7] and in assay [8] was inactive.
As for `COc1cc2c(cc1OC)C(C(=O)Nc1cc(OC)c(OC)c(OC)c1)C(c1ccc(SC)cc1)N(C)C2=O` (configuration not stated), the growth inhibition in assay [1] was 64% (active); in assay [4] it was 97% (active). Also, the values for the inhibition in assay [2] and in assay [3] were 14% and 2%, respectively. The outcome in assay [5], in assay [6], in assay [7] and in assay [8] was inactive.
Turning to `Cc1cc(C(=O)Nc2ccc3c(ccn3C3CCCN(Cc4ccc(C(F)(F)F)cc4F)CC3)c2)no1` (configuration not stated), the growth inhibition in assay [1] is 95% (active); in assay [4], 92% (active). Also, the inhibition in assay [2] is 19%; in assay [3], -1%. Besides, the result in assay [5], in assay [6], in assay [7] and in assay [8] was inactive.
For the compound `COc1cc(NC(=O)/C=C/c2cc(F)cc(F)c2F)cc(OCCN2CCCCC2)c1`, the values for the growth inhibition in assay [1] and in assay [4] were 80% (active) and 102% (active), respectively. In addition, the inhibition in assay [2] was 10%; in assay [3], 0%. The result in assay [5], in assay [6], in assay [7] and in assay [8] was inactive.
For `COc1ccc2c(NN=Cc3ccccc3F)ccnc2c1`, the growth inhibition in assay [1] is 99% (active); in assay [4], 98% (active). For the same compound, the inhibition in assay [2] is 15%; in assay [3], 0%. Also, the outcome in assay [5], in assay [6], in assay [7] and in assay [8] was inactive.
For the compound `Cc1noc(C)c1-c1cccc(CNCc2ccc(-c3ccc(-c4nc5ccccc5[nH]4)s3)cc2)c1`, the growth inhibition in assay [1] is 79% (active); in assay [4] it was 103% (active). Moreover, the inhibition in assay [2] is 41%; in assay [3] it was -6%. In addition, the outcome in assay [5], in assay [6], in assay [7] and in assay [8] was inactive.
Turning to `O=C(Nc1nccs1)c1cc(-c2cccnc2)nc2ccc(Br)cc12`, the results for the growth inhibition in assay [1] and in assay [4] were 79% (active) and 100% (active), respectively. Moreover, the inhibition in assay [2] was 7%; in assay [3], 5%. In addition, the result in assay [5], in assay [6], in assay [7] and in assay [8] was inactive.
Turning to `COc1cccc2cc(C(=O)N[C@@H](CC(C)C)C(=O)N[C@H](/C=N/N3CCOC3=O)CC(C)C)oc12`, the growth inhibition in assay [1] is 72% (active); in assay [4], 90% (active). The results for the inhibition in assay [2] and in assay [3] were 4% and -2%, respectively. The outcome in assay [5], in assay [6], in assay [7] and in assay [8] was inactive.
For the compound `O=C(NCCCNc1ccnc2cc(Cl)ccc12)c1ccccc1F`, the growth inhibition in assay [1] is 97% (active); in assay [4], 100% (active). The inhibition in assay [2] is 18%; in assay [3] it was 3%. For the same compound, the outcome in assay [5], in assay [6], in assay [7] and in assay [8] was inactive.
Regarding `CN(C)CCCN1C(=O)c2[nH]nc(-c3ccc(Cl)cc3O)c2C1c1ccc(Cl)cc1` (configuration not stated), the growth inhibition in assay [1] was 15%; in assay [4], 99% (active). Further, the inhibition in assay [2] is 57% (active); in assay [3], 4%. The result in assay [5], in assay [6], in assay [7] and in assay [8] was inactive.
For `O=C(NC1CCCCC1)N(Cc1cccc(-c2ccc(CNCCc3ccccc3)cc2)c1)C1CCN(Cc2ccccc2)CC1`, the growth inhibition in assay [1] and in assay [4] was 93% (active) each time. Further, the figures for the inhibition in assay [2] and in assay [3] were 61% (active) and 4%, respectively. Moreover, the outcome in assay [5], in assay [6], in assay [7] and in assay [8] was inactive.
Take `CC(C)(C)NS(=O)(=O)c1cc(C(=O)N2CCC(CCN3CCC(C(=O)c4ccc(F)cc4)CC3)(c3cccc(F)c3)CC2)c(Cl)cc1F`: the growth inhibition in assay [1] and in assay [4] was 99% (active) each time. Further, the values for the inhibition in assay [2] and in assay [3] were -1% and 4%, respectively. Moreover, the result in assay [5], in assay [6], in assay [7] and in assay [8] was inactive.

For the origin of these results see PubChem BioAssay.
